# Reference: PubChem BioAssay (NCI)
# This is part of a sample that, as a whole, favours compounds with a hit. Of some 83,000 tested, about 20% had one in any assay.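 Each cell line was grown in a 96-well plate and treated with one concentration of compound for 48 hours. Values below 10 were considered active.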 A number with no mark means an inactive call. Activity calls are given as the source filed them.
# Tested on: SN12C renal
# Assay: NCI-60 one-dose screen, 48 h (100 = growth as untreated, 0 = no growth, -100 = all killed)
# Conditions: 10 µM unless noted
row,Compound,growth
1,COc1ccccc1NC(=O)COc1ccc(/C=C2/Oc3cc4occc4c(OC)c3C2=O)cc1OC,104%
2,O=C(Nc1ccc(-n2cc(-c3ccncc3)c(-c3ccc(O)c(Cl)c3)n2)cc1)Nc1cc(C(F)(F)F)cc(C(F)(F)F)c1,61.6%
3,c1ccc(CNCCN(CCNCc2ccccn2)Cc2ccc3ccccc3c2)nc1,7.67% (active)
4,Cc1ccc2[nH]c3nc4cccnc4c(C)c3c2c1,88.4%
5,O=[N+]([O-])c1ccccc1NC1c2ccccc2Oc2ccccc21,92.9%
6,C=CCn1c(SCC(=O)Nc2ccc(C(=O)/C=C/c3cc(OC)c(OC)c(OC)c3)cc2)nnc1-c1ccc(OC)cc1,13.8%
7,O=C(NCCNc1nccc(-c2c(-c3cccc(O)c3)nc3sccn23)n1)c1ccccc1O,48%

# Tested on: UO-31 renal
# Assay: as above
# Conditions: 10 µM unless noted
row,Compound,growth
1,Nc1ccc(S(=O)(=O)Nc2ccnn2-c2ccccc2)cc1,82.4%
2,O=C(Nc1cccc(-n2ccc3c(NC(=O)c4ccccc4)nccc32)c1)Nc1cc(C(F)(F)F)cc(C(F)(F)F)c1,12.1%
3,Nc1nccc2c1ccn2-c1cccc(NC(=O)c2ccc(N3CCOCC3)c(C(F)(F)F)c2)c1,7.5% (active)
4,COc1ccc(-c2nn(-c3ccc(NC(=O)Nc4cc(C(F)(F)F)cc(C(F)(F)F)c4)cc3)cc2-c2ccncc2)cc1Cl,13.3%
5,CN(C)CCS(=O)(=O)Nc1cc(-c2ccc3ncnc(Nc4ccc(F)c(Cl)c4)c3c2)cnc1Cl,-61.2% (active)
6,O=C(CSc1nnc(-c2cc3c([nH]c4ccccc43)c(-c3cccc(O)c3)n2)n1-c1ccccc1)c1ccccc1,63.4%
7,CNCCCOc1c(Br)cc(CCNC(=O)/C(Cc2cc(Br)c(OC)c(Br)c2)=N/O)cc1Br,-44.9% (active)
8,O=C(Nc1cccc(-n2ccc3c(NC(=O)c4ccccc4)nccc32)c1)c1cc(N2CCOCC2)cc(C(F)(F)F)c1,9.78% (active)
9,CCC1(C(N)=O)CC2C=CC1CC2 (stereo unspecified),90.8%
10,[2H]c1nc(Nc2ncc(F)c(-c3cc(F)c4nc(C)n(C(C)C)c4c3)n2)c([2H])c([2H])c1CN1CCN(CC)CC1,23.1%
11,O=C1c2ccccc2OC=C(c2ccccc2)N1CCCCN1CCCCC1,85.8%
12,O=S(=O)(Nc1cccc2cc(OS(=O)(=O)c3ccccc3)ccc12)c1ccccc1,59.7%
13,COc1cc(CN(c2ccc(Cl)cc2)C2OC(=O)c3ccccc32)cc(OC)c1OC (stereo unspecified),72.4%
14,O=C(Nc1ccc(-n2ccc3c(NC(=O)c4ccccc4)nccc32)cc1)c1cccc(C(F)(F)F)c1,23.7%
15,O=C(Nc1ccc(-n2ccc3c(NC(=O)c4ccccc4)ncnc32)cc1)Nc1cccc(Cl)c1Cl,-80.4% (active)
16,CC1OC(n2c3ccccc3c3c4c(c5c6ccccc6[nH]c5c32)C(=O)N(CCN[C@@H]2CCC[C@H]2N)C4=O)CC(O)C1O (stereo partly specified),63.3%
17,O=C(Nc1cccc(-n2ccc3c(NC(=O)c4ccccc4)nccc32)c1)c1cccc(C(F)(F)F)c1,22.4%
18,CC(=O)c1cc2c(c(O)c1C)C(=O)C(=O)c1c(O)cccc1-2,-97.3% (active)
19,O=S(c1ccccc1)c1ccc2nnnn2n1 (stereo unspecified),73.1%
20,O=C1OC(N(Cc2ccc(Cl)cc2)c2ccccc2)c2ccccc21 (stereo unspecified),94.5%

row,Compound,growth
1,COc1ccc(Cn2cc3c(c2-c2cc(OC)c(OC)c(OC)c2)CCc2c(CO)noc2-3)cc1,30.1%
2,O=C1C(Cl)=C(Nc2ccccc2)C(=O)C(Cl)=C1Nc1ccccc1,94.2%
3,O=S(=O)(CCN1CCOCC1)Nc1cncc(-c2ccc3ncnc(Nc4ccc(F)c(Cl)c4)c3c2)c1,51.9%
4,COC1=C(OC)C(=O)C=CC1=O,89.1%
5,Nc1nc(-c2cc3c(cc2Cl)NC(=O)/C3=C/c2ccc(Cl)cc2)cs1,54.3%
6,O=C(NCCNc1nccc(-c2c(-c3cccc(O)c3)nc3sccn23)n1)Nc1cc(C(F)(F)F)cc(C(F)(F)F)c1,73.1%
7,CCn1c(SC)nnc1-c1cc2c([nH]c3ccccc32)c(-c2cccc(O)c2)n1,24.1%
8,C=CC(=O)Nc1cccc(Nc2nc(Nc3ccc(OCCOC(F)F)cc3)ncc2F)c1,6.93% (active)
9,NC(=O)C1=C[C@H]2[C@H]3C=C[C@@]2(O)C(=O)O[C@@H]3O1,54.5%
10,COc1ccc(-c2ccc(NC(=O)Nc3ccc(Cl)c(C(F)(F)F)c3)c(C)n2)cc1,39.3%
11,O=C(Nc1ccc(-n2ccc3c(NC(=O)c4ccccc4)ncnc32)cc1)Nc1ccc(Cl)c(C(F)(F)F)c1,23.5%
12,COc1cc(Cn2cc3c(c2)-c2onc(CO)c2CC3)cc(OC)c1OC,68.4%
13,COc1ccccc1NC(=O)COc1ccc(/C=C2/Oc3cc4occc4c(OC)c3C2=O)cc1OC,99.9%
14,O=C(Nc1ccc(-n2cc(-c3ccncc3)c(-c3ccc(O)c(Cl)c3)n2)cc1)Nc1cc(C(F)(F)F)cc(C(F)(F)F)c1,59.6%
15,c1ccc(CNCCN(CCNCc2ccccn2)Cc2ccc3ccccc3c2)nc1,-79.8% (active)
16,Cc1ccc2[nH]c3nc4cccnc4c(C)c3c2c1,62.8%
17,O=[N+]([O-])c1ccccc1NC1c2ccccc2Oc2ccccc21,60.8%
18,C=CCn1c(SCC(=O)Nc2ccc(C(=O)/C=C/c3cc(OC)c(OC)c(OC)c3)cc2)nnc1-c1ccc(OC)cc1,-79.6% (active)
19,O=C(NCCNc1nccc(-c2c(-c3cccc(O)c3)nc3sccn23)n1)c1ccccc1O,34.6%
